Our source for the sensor-assay potency score (higher = more potent) values is the OligoGym collection.
Note: reference of the scale not given here.

In the first assay the target is REPS2. The experiment in a line: pooled miR-30 sensor sort-seq; sequence = guide strand. The following applies: shRNA.
For the sequence TAAATATGGAATCTGAACCTTA, the sensor-assay potency score (higher = more potent) was -0.238.
Consider TTGACATAGTACTCGCGCTGTT, for which the sensor-assay potency score (higher = more potent) is -0.809.
Sequence TTTTCTGGTCTGAATTTCCTAC yielded a sensor-assay potency score (higher = more potent) of -0.484.
The sequence TTCTTGATGAACCTCCTTGAGC came in with a sensor-assay potency score (higher = more potent) of -1.27.
TAGTACTTTTCAAAGCTTGTTT: the sensor-assay potency score (higher = more potent) was -0.389.
For the sequence ATTGACATAGTACTCGCGCTGT, the sensor-assay potency score (higher = more potent) is 0.431.
For the sequence TTATCCTCATCGTCCATTCTTT, the sensor-assay potency score (higher = more potent) is -0.725.

For another assay, the target named is RERG. Described as above. The following applies: shRNA.
Turning to TAATTCTACATCTTCTACTAGC, the sensor-assay potency score (higher = more potent) is -0.25.
In turn, AACAACTTCATCATCGATGGTT gave a sensor-assay potency score (higher = more potent) of -0.0718.
For the sequence TAATTTTTCTTACTGTACCTGG, the sensor-assay potency score (higher = more potent) was found to be 0.0466.
With TCTTCTGTGCTAACCTGCCTGG, the sensor-assay potency score (higher = more potent) was -0.541.
TTCTACATCTTCTACTAGCATT displayed a sensor-assay potency score (higher = more potent) of -1.27.
Regarding TTAATTTGCTTGTCTTTTGGAC, the sensor-assay potency score (higher = more potent) was -0.0136.
On to TTGACATGCGTGGTGGAGCTGC, for which the sensor-assay potency score (higher = more potent) was -0.453.
In the case of TTAGACACATTTATTCAGCTGT, the sensor-assay potency score (higher = more potent) was found to be 0.3.
In turn, TAGAGTTCCTTCTATTTCCTGT came in with a sensor-assay potency score (higher = more potent) of 0.463.
For the sequence TTGCCCTGCACCATCCTCCGGC, the sensor-assay potency score (higher = more potent) was -0.458.
On to TTTGATCTCATCTAGGATGTTC, for which the sensor-assay potency score (higher = more potent) stood at 0.194.
As for TTTGTTTCCAACCAAGATGAGA, the sensor-assay potency score (higher = more potent) is -1.39.

The next assay concerns the target REST. Described as above. Conditions: shRNA.
TATCTGAACAGGCTCCTTCTGG displayed a sensor-assay potency score (higher = more potent) of -0.749.
Still for that read-out and setting: then TTGGTCTTCGAGCTCTTGCCTT, with -0.836.
Regarding TTGAACTGTAAATATCTGGAGC, the sensor-assay potency score (higher = more potent) was -0.111.
Sequence TTTCTTAGCACTGTGAACTCTG returned a sensor-assay potency score (higher = more potent) of 0.443.
For the sequence TACACTTGTAGACTCGCTCATT, the sensor-assay potency score (higher = more potent) is -0.726.
On the same count and under the same terms, to TTCATCTTCATCAATTTCCTGA belongs 0.487; to TTTCACTTTTGAGACATCCATT, -1.15; to TAGATTTGAAGTGATACTGTAG, 0.294.
With TTTGCTGTAATCTTTTCCCTTT, the sensor-assay potency score (higher = more potent) is -0.0854.
Consider TATTTGAACTGTAAATATCTGG, for which the sensor-assay potency score (higher = more potent) was -0.000404.
Same read-out and setting: then TATCTTAACAGGTTCCTTCTGG, with 0.123; and TTCAATAAGGACTTGCTCCTTC, with 0.499.

A further assay addresses RET. The assay is described as above. Conditions: shRNA.
In turn, TTGGATATCTTGGAAACCCAGT came in with a sensor-assay potency score (higher = more potent) of -0.723.
TACAATTTGATGACATGTGGGT registered a sensor-assay potency score (higher = more potent) of 0.209.
Still for that read-out and setting: then TAGAGTTTGTTTTCAATCCATG, with -0.723; and TTCCGGTTGAGAACCAGCCTAT, with -0.898.
As for TTTAACTGGAATCCGACCCTGG, the sensor-assay potency score (higher = more potent) came out at 0.235.
Same read-out and setting: then TAAACATCTCGGGACAAGCCGA, with -0.999.
Regarding TTGAACTCCACCACGGCGCTGG, the sensor-assay potency score (higher = more potent) turned out to be 0.715.
TTGTCTGGCCTCTCCATCCGGT showed a sensor-assay potency score (higher = more potent) of -0.338.
In turn, TTAAGCATATCTGAAAACCAAA gave a sensor-assay potency score (higher = more potent) of -1.63.
